The full list was thinned out, with hits kept by preference.
LmPK inhibitor: inhibitors of Leishmania mexicana pyruvate kinase | actives 0.37% (n = 290,000) | purified LmPK, Kinase-Glo ATP luminescence, 1 h | Potency, µM (top dose mostly 57.5 µM), actives largely listed as inhibitors
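Purified LmPK (0.1 nM) converted ADP (0.1 mM) to ATP with PEP (0.5 mM) in imidazole buffer pH 7.2 with KCl and MgCl2, 1 h at room temperature. ATP was read by Kinase-Glo luminescence; data normalized to uninhibited and no-enzyme controls.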
Sm TGR inh: inhibitors of Schistosoma mansoni thioredoxin glutathione reductase. actives 3% (n = 360,000). Potency, µM (doses to about 114 µM), usual class: inhibitors. AID 485364. purified TGR, DTNB reduction, TNB absorbance 405 nm; further: nearly all actives have a fitted effect of over 60% in size
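First, TGR (20 nM dispensed) and NADPH were mixed with compound. Second, a 15 min room-temperature incubation followed. Third, further NADPH and then DTNB were added to start the reaction. Finally, TNB absorbance was monitored kinetically.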
FBPA Giardia inh: blocks Giardia fructose-bisphosphate aldolase activity | Potency, µM (doses to about 59.6 µM), usual class: inhibitors | actives 0.71% (n = 290,000) | purified Giardia FBPA | AID 2451 | A8B2U2; further: nearly all actives have a fitted effect of over 55% in size
Target sequence (A8B2U2 whole entry, looked up): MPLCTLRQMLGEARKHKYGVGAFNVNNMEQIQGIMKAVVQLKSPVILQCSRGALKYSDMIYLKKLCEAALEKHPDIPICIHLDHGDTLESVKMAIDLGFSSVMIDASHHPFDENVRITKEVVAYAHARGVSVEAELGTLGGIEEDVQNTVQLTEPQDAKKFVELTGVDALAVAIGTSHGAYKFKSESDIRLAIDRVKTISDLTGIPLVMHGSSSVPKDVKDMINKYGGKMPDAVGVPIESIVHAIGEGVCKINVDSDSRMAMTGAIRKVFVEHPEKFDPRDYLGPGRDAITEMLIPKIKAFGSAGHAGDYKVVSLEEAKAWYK
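40 nM FBPA preincubated 10 min at RT with compound (up to 57.5 uM final), then substrate plus GAPDH/TPI/NAD/arsenate coupling and diaphorase/resazurin added. Fluorescence read after 20 min at RT, 525/598 nm.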
Shiga toxin inh: Shiga toxin inhibition; Vero cells, Shiga toxin protein synthesis inhibition reporter; inhibition, % at 38.7 µM; actives 9.2% (n = 290,000); AID 2315; in the data active means inhibition mostly above about 28%, no sharp cut-off; inactive means mostly below about 43%
TbPYK inhibitor: blocks Trypanosoma brucei pyruvate kinase; Q57TT1; TbPYK enzyme, Kinase-Glo Plus ATP luminescence, 45 min; Potency, µM (doses to about 76.8 µM), usual class: inhibitors; actives 0.12% (n = 410,000); AID 624173; further: nearly all actives have a fitted effect of over 50% in size
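TbPYK + substrate in 50 mM TEA pH 7.2, 100 mM KCl, 10 mM MgCl2, 0.05% BSA, 0.01% Tween-20; cpd pinned; ADP 130 uM final; 45 min RT; Kinase-Glo Plus 10 min; luminescence endpoint.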
CHX counter: affects cycloheximide protein synthesis inhibition readout, counter-screen | cell reporter, cycloheximide protein synthesis inhibition counterscreen | max response, % | actives 12% (n = 300,000) | AID 2314; in the data active means max response mostly above about 13%, no sharp cut-off; inactive means mostly below about 14%; further: read at 38.3 µM for the half of the compounds with a filed dose
Each line names hits and unclear results; the compound was inactive in the other large screens. Unless noted, the call rests on the fitted dose curve; in most records, active means well fitted curve in the direction sought with a large enough effect; inconclusive means small, poorly fitted or top-dose-only effect, or another doubt; inactive means no such curve, though single readings can be large; an effect the other way counts as inactive or inconclusive.

CCn1cc(CN2CCCC(C(=O)Nc3ccc(-c4nc5ccccc5[nH]4)cc3)C2)c(C)n1 (configuration not stated)	Sm TGR inh inconclusive, CHX counter 26 (no result: FBPA Giardia inh)
O=C(CSC1=N/C(=C/c2ccco2)C(=O)N1c1ccc(OC(F)F)cc1)NC1CCS(=O)(=O)C1 (configuration not stated)	Sm TGR inh 40µM, Shiga toxin inh 24
CCOCCCNC(=O)c1ccc(-n2c(=S)[nH]c3ccccc3c2=O)cc1	none
N#CC(C#N)=Cc1cn(-c2ncc(C(F)(F)F)cc2Cl)c2ccccc12	Sm TGR inh 7.08µM
O=C(CCCN1C(=O)c2ccccc2C1=O)Oc1ccc(F)cc1	none
Cc1ccc(NC(=O)CCCNC(=O)c2ccc(Cl)cc2)c(O)c1	Shiga toxin inh 91.0, CHX counter 69.0
CC(C)c1ccc(NC(=O)CN2C(=O)NC(C)(C3CC3)C2=O)cc1 (configuration not stated)	none (no result: LmPK inhibitor, FBPA Giardia inh, Shiga toxin inh, CHX counter)
Cc1cc(C)n(-c2ccc(Cl)c(C(=O)O)c2)n1	CHX counter 44
CC1CCN(C(=O)CSc2nnc(-c3ccccc3F)o2)CC1	Shiga toxin inh 56.0 (no result: FBPA Giardia inh)
Cc1cccc(NC(=O)/C(=C\c2ccco2)NC(=O)c2cccs2)c1	Sm TGR inh 50.1µM
COc1cc(CN(C(=O)COc2ccccc2Cl)c2ccccn2)cc(OC)c1OC	none (no result: LmPK inhibitor, FBPA Giardia inh, Shiga toxin inh, CHX counter)
COc1ccccc1Nc1nc(N)nc(CN2CCCCCC2)n1	Sm TGR inh 32µM
Cc1nn(-c2ccccc2Cl)c(Cl)c1/C=N/Nc1cccc(C(=O)O)c1	Shiga toxin inh 70.3, CHX counter 63.7
Cc1c(Cl)cccc1NC(=O)c1cc(-c2ccc3c(c2)OCO3)on1	none (no result: LmPK inhibitor, FBPA Giardia inh, Shiga toxin inh, CHX counter)
COc1ccccc1Cc1nc2ccccc2nc1SCC(=O)NCc1ccccc1Cl	none (no result: LmPK inhibitor, FBPA Giardia inh, Shiga toxin inh, CHX counter)
O=C(NC(=S)Nc1ccccc1Br)c1ccc2c(c1)OCO2	Sm TGR inh 14µM, Shiga toxin inh 60, CHX counter 31 (no result: FBPA Giardia inh)
CCc1ccc(S(=O)(=O)c2nnn3c2nc(Nc2ccc(F)cc2)c2cc(Cl)ccc23)cc1	none (no result: LmPK inhibitor, FBPA Giardia inh, Shiga toxin inh, CHX counter)
COc1ccc(N/C=C2\CCc3ccccc3C2=O)cc1	LmPK inhibitor 13µM, Sm TGR inh 40µM, FBPA Giardia inh 11µM, TbPYK inhibitor inconclusive
CC(=O)c1c(C)nc(Nc2nc(C)c3cc(C)ccc3n2)nc1C	Shiga toxin inh 56
O=C(NCCN1CCOCC1)C1(C(F)(F)F)C/C(=C\CCO)CCCO1 (configuration not stated)	none (no result: LmPK inhibitor, Sm TGR inh, TbPYK inhibitor)
Cc1ccc(NC(=O)OC(C)N2CCCCC2)cc1NC(=O)OC(C)N1CCCCC1 (configuration not stated)	none (no result: LmPK inhibitor, Sm TGR inh, FBPA Giardia inh, Shiga toxin inh, CHX counter)
CCOC(=O)c1c(C)[nH]c(C(=O)COC(=O)CCSc2ccccc2)c1C	Shiga toxin inh 60, CHX counter 46
O=C(Nc1ccccc1Cl)Nc1cccnc1Cl	none
CCN(CC)CCCN1C(=O)C(=O)/C(=C(/O)c2ccc(OC)cc2)C1c1ccco1 (configuration not stated)	none (no result: LmPK inhibitor, Sm TGR inh, FBPA Giardia inh, Shiga toxin inh, CHX counter)
CC1CCCN(CCOCCOc2ccc(Br)cc2Cl)C1 (configuration not stated)	none
CCn1c(Cn2nnc(-c3ccccc3)n2)nnc1SCC(=O)Nc1ccc(C(C)=O)cc1	Shiga toxin inh 57, CHX counter 44
COc1ccc(NC(=O)c2ccc(COCC(F)(F)C(F)F)cc2)cc1	Shiga toxin inh active, CHX counter 53
COc1ccccc1CNc1ccc(-c2nc(C)no2)cc1[N+](=O)[O-]	none (no result: LmPK inhibitor, FBPA Giardia inh, Shiga toxin inh, CHX counter)
O=C(Nc1cccnc1)c1ccc(Cl)c(S(=O)(=O)N2CCCCC2)c1	none
N#Cc1c(NC(=O)c2ccc([N+](=O)[O-])o2)sc2c1CCC2	Sm TGR inh 35.5µM, FBPA Giardia inh inconclusive, Shiga toxin inh 96.9, CHX counter 27.8
CN(c1cccc(NC(=O)CSc2ccc(Cl)cc2)c1)S(C)(=O)=O	none
COc1ccc(-c2noc(-c3ccccc3C(=O)NCc3ccco3)n2)cc1OC	Sm TGR inh inconclusive
CN(C)Cc1c(O)ccc2c1O/C(=C\C=C\c1ccccc1)C2=O	Sm TGR inh 11µM, CHX counter 13
Nc1ccccc1N=Cc1c(O)n(CCC2=CCCCC2)c(=O)[nH]c1=O	Sm TGR inh inconclusive, Shiga toxin inh 179.7, CHX counter 61.6
Cc1ccc(-c2nn(-c3cccc(F)c3)cc2CNCc2cccnc2)o1	CHX counter 10
CCN(C(=O)COC(=O)c1cc(OC)ccc1Br)C1CCS(=O)(=O)C1 (configuration not stated)	none (no result: LmPK inhibitor, Sm TGR inh, FBPA Giardia inh, Shiga toxin inh, CHX counter)
CC(C)Oc1ccc(CNC(=O)c2ccc(CS(=O)Cc3ccccc3Cl)o2)cc1 (configuration not stated)	Sm TGR inh 45µM (no result: LmPK inhibitor, FBPA Giardia inh, Shiga toxin inh, CHX counter)
O=C(c1ccc2c(c1)OCO2)C1CCCN(C(=O)C2CCOCC2)C1 (configuration not stated)	none
CCN(/C(N)=N/c1nc(C)cc(C)n1)c1ccccc1	CHX counter 13
O=S(=O)(c1ccc(Cl)cc1)N1CCCN(c2nc3ccc(Cl)cc3s2)CC1	none
COc1ccc(NC(=O)c2sc3nc4n(c(=O)c3c2C)CCC4)c(OC)c1	none (no result: LmPK inhibitor, FBPA Giardia inh, Shiga toxin inh, CHX counter)
COc1ccc(Cn2nnnc2C(c2cc3ccc(OC)cc3[nH]c2=O)N2CCCCCC2)cc1 (configuration not stated)	Sm TGR inh 18µM
COc1ccccc1NC(=O)CSc1nnnn1C1CCCC1	none
Cc1ccc(NC(=S)N2CCOCC2)cc1	none
CC(=O)Nc1nonc1-c1nnc(SCC(=O)Nc2cc(C)ccc2C)n1-c1ccccc1	none (no result: LmPK inhibitor, FBPA Giardia inh, Shiga toxin inh, CHX counter)
CN(C(=O)NC(=O)C1=C(N2CCOCC2)/C(=C/c2ccccc2)CC1)S(C)(=O)=O	Sm TGR inh 16µM, Shiga toxin inh 53, CHX counter 29
O=C(Nc1cccc(NC(=O)c2cccs2)c1)c1ccc2c(c1)OCCO2	Shiga toxin inh 21, CHX counter 23
Cc1ccc(N=C2NC(=O)/C(=C/c3cccn3C)S2)cc1	Shiga toxin inh 79, CHX counter 37
COc1cc(/C=N/NC(=O)Cc2ccccc2)cc([N+](=O)[O-])c1O	none
CCOc1ccc(NC(=O)CN2CCN(C3CCCCC3)C(=O)C2=O)cc1	none (no result: LmPK inhibitor, FBPA Giardia inh, Shiga toxin inh, CHX counter)
C/C(=N/N=C(/C)c1cccs1)c1cccs1	Shiga toxin inh 73, CHX counter 31
O=C(c1ccccc1)c1ccc(O)cc1O	none
Cc1ccc(C)c(Cn2c3ccccc3c3cnn(CC(=O)NC(C)c4ccccc4)c(=O)c32)c1 (configuration not stated)	none (no result: LmPK inhibitor, FBPA Giardia inh, Shiga toxin inh, CHX counter)
Cc1ccc(N(O)C(=O)NCCCCNC(=O)N(O)c2ccc(C)cc2)cc1	Shiga toxin inh 52, CHX counter 36
Cc1c(Cl)cccc1Nc1nc(N)nc(CSCCO)n1	none
COc1cccc(CN(C)C(=O)c2ccc(N3CCCC3)c([N+](=O)[O-])c2)c1	none (no result: FBPA Giardia inh)
O=S1(=O)N=C(c2ccccc2)C=C(c2ccccc2)N1	none (no result: LmPK inhibitor, Sm TGR inh, FBPA Giardia inh, Shiga toxin inh, CHX counter)
CCCOc1ccc(OC(=O)c2cn(-c3ccc(OC)cc3)c(=O)c3ccccc23)cc1	none (no result: LmPK inhibitor, FBPA Giardia inh, Shiga toxin inh, CHX counter)
CN(C)S(=O)(=O)Oc1cccc(C(=O)Nc2ccccc2Cl)c1	Shiga toxin inh 93, CHX counter 41
